Source: PubChem BioAssay (National Center for Advancing Translational Sciences (NCATS))
AmpC det inh: AmpC beta-lactamase inhibition, detergent assay; purified AmpC, nitrocefin hydrolysis with detergent; P00811; 71,000 compounds, 0.09% hits; Potency, µM (series often up to 28.7 µM); AID 584; active = well fitted curve in the direction sought with a large enough effect; inconclusive = small, poorly fitted or top-dose-only effect
Target sequence (P00811 whole entry, looked up): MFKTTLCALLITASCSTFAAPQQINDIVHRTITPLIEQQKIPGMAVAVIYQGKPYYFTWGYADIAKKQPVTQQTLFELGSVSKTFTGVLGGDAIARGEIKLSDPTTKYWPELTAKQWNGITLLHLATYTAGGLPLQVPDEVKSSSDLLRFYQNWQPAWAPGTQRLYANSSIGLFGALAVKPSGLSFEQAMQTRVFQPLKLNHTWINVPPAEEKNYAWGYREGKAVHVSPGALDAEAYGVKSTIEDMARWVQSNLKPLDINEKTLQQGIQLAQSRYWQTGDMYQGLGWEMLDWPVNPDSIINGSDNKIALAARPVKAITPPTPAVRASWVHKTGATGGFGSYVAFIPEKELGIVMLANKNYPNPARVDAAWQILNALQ
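E. coli AmpC (5.3 nM) in 20 mM phosphate pH 7.0 with 0.01% Triton X-100, preincubated 15 min RT with compound; nitrocefin (2 uL of 800 uM stock) hydrolysis followed by 480 nm absorbance every 20 s over 4 min.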
AmpC inh no det: inhibitors of E. coli AmpC beta-lactamase without detergent; P00811; AmpC nitrocefin hydrolysis, absorbance 480 nm, no detergent; Potency, µM (doses to about 28.7 µM); 71,000 compounds, 1.8% hits
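Enzyme, pH 7.0 phosphate. Compound titrations were pre-incubated with AmpC for 15 min at room temperature before nitrocefin (stock 800 uM) addition; product formation was recorded at 480 nm every 20 s for 4 min.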
LT uptake inh: anthrax lethal toxin internalization inhibition. Cells, anthrax lethal toxin internalization, FRET ratio (460/530). Potency, µM (series often up to 40 µM), usual class: inhibitors. 70,000 compounds, 0.67% hits; also: nearly all actives have a fitted effect of over 50% in size
SmPrx2 inh: inhibitors of Schistosoma mansoni peroxiredoxin 2; S. mansoni Prx2 activity coupled to TGR/GSH (TGR is thioredoxin glutathione reductase), NADPH fluorescence loss, qHTS; 65,000 compounds, 0.07% hits; AID 448; Potency, µM
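Activity is read as the drop in NADPH fluorescence (365/450 nm), recorded every 30 sec for 8 min after H2O2 addition. Prx2 is coupled to TGR-driven NADPH oxidation through glutathione, in phosphate buffer pH 7.4.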
Of the large screens only hits and unclear results are named; the others gave an inactive call; [ ] = another dose, or the depositor's remark. Shown are actives, neighbours in structure and some others; about 2.6% of the full set was active somewhere. Unless noted, calls follow the shape of the full dose curve.

CC1CC(C)CN(CCCNC(=O)Cn2ncc3c(=O)oc4ccccc4c32)C1 (configuration not stated)	AmpC inh no det 3.16µM[single pt active]
O=C1O/C(=C\Br)CC[C@@H]1c1cccc2ccccc12	none
c1cc(CCN2CCCCC2)ccn1	none
C/C=C(\C)C(=O)O[C@@H]1C(C)=C2[C@H]([C@@H]1OC(=O)CCCCCCC)[C@@](C)(OC(C)=O)C[C@@H](OC(=O)CCC)[C@@]1(O)[C@H]2OC(=O)[C@]1(C)O	LT uptake inh inconclusive
COCCCNC(=O)c1ccc(Cn2c(=O)[nH]c3ccccc3c2=O)cc1	AmpC inh no det 3.98µM[single pt active], LT uptake inh inconclusive
O=C(NCc1ccc2c(c1)OCO2)c1ccc(CS(=O)(=O)c2ccc(Br)cc2)o1	AmpC inh no det 4µM[single pt active], LT uptake inh inconclusive
CCc1ccc(N(CC(=O)NC2CCCCC2)S(=O)(=O)c2c(C)noc2C)cc1	AmpC inh no det 4µM[single pt active]
CCCC(c1cc(C(C)(C)C)c(O)cc1C)c1cc(C(C)(C)C)c(O)cc1C	AmpC inh no det 3.98µM[single pt active], LT uptake inh inconclusive
COc1ccc2nc3sc(C(=O)NCc4cccs4)c(N)c3cc2c1	AmpC inh no det 13µM
C[C@H]1CC[C@]2(NC1)O[C@@H]1C[C@@H]3[C@@H]4CC=C5C[C@H](O)CC[C@@]5(C)[C@H]4CC[C@@]3(C)[C@H]1[C@@H]2C	none
Cc1oc(-c2ccc(Cl)cc2)nc1CS(=O)CC(=O)NCCN1CCCC1 (configuration not stated)	AmpC inh no det 4µM[single pt active]
O=C(CSc1nnc(Cc2cc(=O)[nH]c(=O)[nH]2)n1-c1ccccc1)N1CCCC1	none
COc1cc(OC)cc(OCC(O)Cn2ccnc2C)c1 (configuration not stated)	none
CS(=O)(=O)O[C@H]1CN2CCC1CC2	none
COCCOC(=O)c1[nH]c2c(c1C)C(=O)CC(c1cc(OC)ccc1OC)C2 (configuration not stated)	none
O=C(O)c1cccc([As]=[As]c2cccc(C(=O)O)c2)c1 (configuration not stated)	LT uptake inh inconclusive, SmPrx2 inh 0.25
CC(C)Cc1cc(C(=O)Nc2cc(Cl)ccc2Cl)no1	AmpC inh no det 3.98µM[single pt active]
Nc1nc(-c2ccccc2)cc(-c2ccccc2O)n1	none
C1C[C@@H]2CN(CCCN3CCOCC3)[C@@H](C1)O2	LT uptake inh inconclusive
Cn1c(=O)oc2cc(S(=O)(=O)Nc3ccc4c(c3)OCCO4)ccc21	none
O=C(Nc1ccc2c(c1)OCO2)C1Cc2ccccc2CN1S(=O)(=O)c1cccs1 (configuration not stated)	AmpC inh no det 10µM[single pt active], LT uptake inh inconclusive
O=C(Cn1ncc2c(=O)oc3ccccc3c21)N1CCN(C(=O)c2ccco2)CC1	SmPrx2 inh inconclusive
Cn1c(=O)c2cc(S(=O)(=O)N3CCOCC3)ccc2n(C)c1=O	none
Cc1ccc(CNC(=O)c2cc3c(-c4ccc(Cl)cc4)nn(C)c3s2)o1	AmpC inh no det 4µM[single pt active]
CCc1cc(=O)oc2cc(C)cc(O)c12	AmpC inh no det 4µM[single pt active]
CC1=CS/C(=C(/C#N)C(=O)N2CCCCC2)N1c1ccccc1	none (no result: SmPrx2 inh)
CC(C)(N)C(=O)N[C@@H]1C(=O)N2[C@@H]1SC(C)(C)[C@H]2C(=O)O	AmpC det inh 1.3µM, AmpC inh no det 0.5µM
CC(C)Cc1cc(C(=O)Nc2c(F)cc(F)cc2Br)no1	AmpC inh no det 3.98µM[single pt active]
N#Cc1cccc(-c2nccc(NCc3cccnc3)n2)c1	AmpC det inh 10µM, AmpC inh no det 5.01µM
CCOC(=O)C1CCCN(c2c(NCCCN3CCCC(C)C3)c(=O)c2=O)C1 (configuration not stated)	AmpC inh no det 4µM[single pt active]
CNC(=O)[C@@H]1O[C@@H](n2cnc3c(NCc4ccc(N)cc4)ncnc32)[C@@H](O)[C@H]1O	none
COc1ccc(NC(=O)c2ccc(-c3ccc(-c4noc(C)n4)cc3C)cc2)cc1N1CCN(C)CC1	LT uptake inh inconclusive
CN(C)S(=O)(=O)c1ccc(-c2ccccc2)cc1	LT uptake inh 7.9µM (no result: SmPrx2 inh)
N[C@H](C(=O)N[C@@H]1C(=O)N2C(C(=O)O)=C(Cl)CS[C@@H]12)c1ccccc1	none
O=C(Nc1nc(-c2ccccc2)cs1)c1cccs1	LT uptake inh 10µM (no result: SmPrx2 inh)
O=C(O)C[C@H]1OCC=C2CN3CC[C@@]45C6=CC(=O)C(=O)C([N+](=O)[O-])=C6N[C@H]4[C@H]1[C@H]2C[C@@H]35	none
Cc1cc(Nc2ccccc2)nc(-c2ccccc2O)n1	LT uptake inh 12.6µM
CCCC[C@@H]1C[C@H]1C(NC(=O)c1ccccc1)c1ccccc1 (some centres not stated)	none
